From PubChem BioAssay
mcGAS MS inh: inhibitors of mouse cGAS | Q8C6L5 | recombinant mouse cGAS, cGAMP by RapidFire MS | inhibition, % at 12.5 µM | 0.18% of 130,000 active | AID 1259397;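 active = inhibition of cGAS enzyme activity at or above 60%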;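 note: enzyme stimulated by 45 bp dsDNA with ATP and GTP substrates; cGAMP share of summed cGAMP plus half ATP and half GTP signals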
Target sequence (Q8C6L5 whole entry, looked up): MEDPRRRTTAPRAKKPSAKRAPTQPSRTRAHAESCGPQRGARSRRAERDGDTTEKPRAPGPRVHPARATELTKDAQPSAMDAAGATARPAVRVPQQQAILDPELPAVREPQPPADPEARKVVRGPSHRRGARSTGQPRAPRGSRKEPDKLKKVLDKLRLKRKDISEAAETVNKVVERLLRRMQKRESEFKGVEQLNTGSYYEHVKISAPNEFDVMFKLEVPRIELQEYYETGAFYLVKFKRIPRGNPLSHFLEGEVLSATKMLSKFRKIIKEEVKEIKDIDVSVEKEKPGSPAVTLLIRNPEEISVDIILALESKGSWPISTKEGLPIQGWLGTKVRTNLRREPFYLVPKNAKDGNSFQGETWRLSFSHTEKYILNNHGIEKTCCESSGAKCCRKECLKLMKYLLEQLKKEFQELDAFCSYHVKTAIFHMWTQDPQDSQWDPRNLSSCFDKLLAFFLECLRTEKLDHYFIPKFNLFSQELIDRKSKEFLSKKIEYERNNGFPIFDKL
* = called active by the depositor; ! = repeats disagree. The full list was thinned out, with hits kept by preference.

SMILES | mcGAS MS inh
COc1ncccc1CNC(=O)CCC1CCCO1 (configuration not stated) | -3.5
COc1ccc2nc(SCC#N)[nH]c2c1 | 5.5
O=C(CN1CCOc2ccccc2C1)NCCS(=O)(=O)N1CCCC1 | 71.0*
CC(C)N1C[C@H](NCC(=O)NCCc2ccc(F)cc2)[C@@H](O)C1 | -17.4
COc1ccc(NC(=O)CN2CCOCC2c2ccccc2)cc1 (configuration not stated) | -3.8
C[C@@H]1[C@H](O)[C@@H](C)/C=C/C=C/C=C/C=C/C=C/C=C/C=C[C@H](O[C@@H]2O[C@H](C)[C@@H](O)[C@H](N)[C@@H]2O)C[C@@H]2O[C@](O)(C[C@@H](O)C[C@@H](O)[C@H](O)CC[C@@H](O)C[C@@H](O)CC(=O)O[C@H]1C)C[C@H](O)[C@H]2C(=O)O | 21.4
O=C(O)c1nc(-c2ccc(F)cc2)n2c1CCCCC2 | 18.2
Cn1c(N)c(C(=O)CSc2nnc3c(n2)[nH]c2ccccc23)c(=O)n(C)c1=O | -5.1
CN(C)S(=O)(=O)c1ccc2c(c1)oc(=O)n2C | 2.9
COc1cc(C)c(NC(=O)c2ccc(=O)[nH]c2)cc1OC | -0.5
COC(=O)c1cc2n(n1)CCN(Cc1cc3c(cc1OC)CCC3)C2 | -5.8
CCCOC(=O)C1=C(C)N(C)C(=O)NC1c1ccc([N+](=O)[O-])cc1 (configuration not stated) | 2.1
Cc1cc2n(c1)CCn1c(C)ccc1-2 | -1.7
CN1CCN(C)C2(CCN(C(=O)C3(c4ccc(Cl)cc4)CCC3)CC2)C1 | -19.9
CC(C)C(C)NC(=O)c1ccc2c(c1)S(=O)(=O)Nc1ncnn1-2 (configuration not stated) | 1.6
CCSc1nnc2c(=O)[nH]c(=O)[nH]c2n1 | 83.8*
O=C(c1ccccc1)N1CCC(NCCOc2ccccc2F)CC1 | -10.0
OC(C#Cc1ccccc1)c1ncc(-c2ccccc2)[nH]1 (configuration not stated) | 34.9
CC1CCN(S(=O)(=O)N2CCc3sccc3C2C)CC1 (configuration not stated) | -11.4
O=C(c1ccc(Oc2cc(Cl)cc(Cl)c2)nc1)N1CCCC1 | -7.5
O=C(CCc1nnc(Cc2ccc3c(c2)OCO3)o1)N1CCc2ccccc2C1 | 6.1
O=C(O)c1ccccc1CN1CCCCC1CCn1cccn1 (configuration not stated) | -15.6
CS(=O)(=O)c1ncc2c(n1)c(=O)c(C#N)c1[nH]c3ccccc3c(=O)n12 | 67.4*
CCn1c(C)cc(O)c(C(c2cccs2)N2CCCCC2)c1=O (configuration not stated) | 62.5*
CC(C)(C)n1cccc(/C=N\NC(N)=S)c1=S | 71.9*
SMILES | mcGAS MS inh
Nc1ccc(O)c(C(=O)O)c1 | -4.4
O=C(CSc1nnc(C2CC2)n1C1CC1)NC(=O)NCC(F)(F)F | -13.5
COc1cc2ccccc2cc1C(=O)N1CCNC(=O)C1C (configuration not stated) | -10.8
O=C(C[n+]1ccc(NC(=O)c2ccccc2)c2ccccc21)c1ccccc1 | 64.1*
O=C1C=C(O)c2ccccc2C1=O | 11.6
Cc1c(C(=O)O)nn(C(C)(C)C)c1Oc1ccc([N+](=O)[O-])cc1F | -4.0
C(=C1CCC=C1N1CCOCC1)c1nc2ccccc2[nH]1 | 77.4*
CCn1c(C)cc(O)c(C(c2ccc(SC)cc2)N2CCCCC2)c1=O (configuration not stated) | -7.9
Cc1ccc[n+](CC(=O)c2ccc(-c3ccccc3)cc2)c1C | -7.2
O=C(CCN1CCC(N2C(=O)Cc3ccccc32)CC1)Nc1nccs1 | -12.3
Cc1nnc(NC(=O)c2cccc(C(=O)O)c2)s1 | 2.0
CCCNC(=O)CS(=O)Cc1nc(-c2ccc(Cl)cc2)no1 (configuration not stated) | -34.2
CN(Cc1ccc(-c2nc(-c3ccncc3)cc(=O)[nH]2)cc1)Cc1ccoc1 | -19.3
O=C1C2C3C=CC(C3)C2C(=O)N1c1ccccc1 (configuration not stated) | -3.6
CCOC(=O)Oc1cc2oc(=O)sc2cc1Br | 74.3*
